Activity calls are given as the source filed them. Unless noted, the rule behind the calls is not given here.

We go through 24 molecules from PubChem BioAssay.

The test system of experiment [1] is XIP peptide (Xip251-270) binding. Description: small-molecule binders of XIP peptide, primary screen, biochemical, small-molecule microarray, fluorescence 635/667 nm, 0.1 µg/mL protein (AID 1182). Particulars: fluorescent protein binding, 635 nm, higher = more signal, called active from +8 up or from −8 down.
For another experiment, the system named is XIP peptide (Xip251-270). Briefly: small-molecule binders of XIP peptide, primary screen, biochemical, small-molecule microarray, fluorescence 635/667 nm, 0.5 µg/mL protein (AID 1183). The following applies: small-molecule microarray binding, fluorescence 635 nm; higher = more signal.
Experiment [2] can be described thus: Plasmodium falciparum growth inhibition, primary screen, strain 3D7, DAPI fluorescence, 100 nL (AID 1184).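 Note: parasites grown inside human red blood cells in medium with human serum.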 Particulars: P. falciparum 3D7 growth, 3 d, higher = more signal.
Experiment [3] deals with Homeobox protein Hox-A13 (Mus musculus) (UniProt Q62424). Description: inhibitors of HoxA13-DNA binding, primary screen, biochemical, fluorescence polarization, labeled oligonucleotide (AID 1185). The following applies: 15 min, higher = more signal, called active from +8 up or from −8 down. A general note: Fluorescence polarisation rises when a labelled molecule tumbles more slowly, as on binding a larger partner.
Sequence of Homeobox protein Hox-A13 (Mus musculus) (Q62424 whole entry, looked up): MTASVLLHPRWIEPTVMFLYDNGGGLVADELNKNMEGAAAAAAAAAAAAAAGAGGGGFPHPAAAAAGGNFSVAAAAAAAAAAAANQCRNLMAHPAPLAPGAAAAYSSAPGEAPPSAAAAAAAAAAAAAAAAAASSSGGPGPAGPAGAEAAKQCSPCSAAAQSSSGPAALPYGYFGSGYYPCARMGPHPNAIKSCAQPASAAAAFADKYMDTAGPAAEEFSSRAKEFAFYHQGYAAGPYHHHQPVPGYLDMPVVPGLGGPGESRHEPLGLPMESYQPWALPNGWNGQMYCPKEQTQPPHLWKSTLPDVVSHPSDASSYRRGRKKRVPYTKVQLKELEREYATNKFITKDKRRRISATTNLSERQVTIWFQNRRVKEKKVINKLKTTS

Experiment [4] is described as follows: inhibitors of hydroxyurea-induced Chk1 phosphorylation, primary screen, imaging, HeLa, phospho-Chk1 antibody, percent positive cells (AID 1186). The following applies: hydroxyurea-induced phospho-Chk1 immunofluorescence imaging, higher = more signal.
The nature of experiment [5]: inhibitors of hydroxyurea-induced Chk1 phosphorylation, primary screen, imaging, HeLa, phospho-Chk1 nuclear intensity (AID 1187). The following applies: hydroxyurea-induced phospho-Chk1 immunofluorescence imaging, higher = more signal.

With `CCCCCN1CC=CC23O[C@@H]4C=CCOC(=O)[C@@H]4[C@H]2C(=O)N(C(C)CO)[C@@H]3C1=O` (some centres undefined), the composite z-score in experiment [1] was 0.379 (inactive); with XIP peptide (Xip251-270) it was -0.0756. Further, the z-score in experiment [2] is 0.795; in experiment [3], -4.96 (inactive); in experiment [4], 0.719 (inactive); in experiment [5] it was 0.149 (inactive).
Take `C=CCNC(=O)[C@H]1[C@@H]2C(=O)O[C@@H](c3ccccc3)[C@@H](c3ccccc3)N2[C@@H](c2ccc(OCCO)cc2)[C@]12C(=O)Nc1ccc(C#CCC(C(=O)OC)C(=O)OC)cc12`: the composite z-score is 1.06 (inactive) in experiment [1] and 0.635 in the experiment with XIP peptide (Xip251-270). Further, the z-score in experiment [2] was -2.03; in experiment [3], -2.29 (inactive); in experiment [4], 0.239 (inactive); in experiment [5], 0.514 (inactive).
As for `COc1ccc([Si](C)(C)[C@@H]2[C@@H](CCn3cc(CCO)nn3)O[C@]3(C(=O)N(Cc4cccc(N5C(=O)c6cccc7cccc5c67)c4)c4ccccc43)[C@H]2C)cc1`, the composite z-score in experiment [1] was 1.49 (inactive); in the experiment on XIP peptide (Xip251-270), 0.589. Moreover, the z-score in experiment [2] is -2.81; in experiment [3], -2.66 (inactive); in experiment [4], -0.953 (inactive); in experiment [5], -0.813 (inactive).
In the case of `C=CC[C@]12N=C(c3ccc(OCCCO)cc3)O[C@H]1c1ccccc1N(CCS(=O)(=O)c1ccccc1)C2=O`, the composite z-score is 3.59 (inactive) in experiment [1] and 0.708 in the experiment on XIP peptide (Xip251-270). For the same molecule, the z-score in experiment [2] is -1.57; in experiment [3] it was -2.59 (inactive); in experiment [4], -0.382 (inactive); in experiment [5], -0.315 (inactive).
Turning to `COCCOC(=O)N1C(=O)[C@@]2(c3cc(C#CC4(O)CCCCCC4)ccc31)[C@H](C(=O)Nc1nc3ccccc3s1)[C@H]1C(=O)O[C@H](c3ccccc3)[C@H](c3ccccc3)N1[C@@H]2c1ccccc1OCCO`, the composite z-score was 1.77 (inactive) in experiment [1] and 0.748 with XIP peptide (Xip251-270). The z-score in experiment [2] was -1.43; in experiment [3] it was 2.95 (inactive); in experiment [4], 0.203 (inactive); in experiment [5], 0.693 (inactive).
Turning to `C=C(CCCC)/C(=C/C[C@@H](OC(C)=O)c1cccc(OCCO)c1)c1cnc2ccccc2c1`, the composite z-score in experiment [1] was -0.276 (inactive); with XIP peptide (Xip251-270), 0.114. The z-score was -2.99 in experiment [2], -4.61 (inactive) in experiment [3], -0.24 (inactive) in experiment [4] and -0.359 (inactive) in experiment [5].
Turning to `COc1ccc([Si](C)(C)[C@@H]2[C@@H](CCn3cc([C@H](O)c4ccccc4)nn3)O[C@]3(C(=O)N(Cc4cccc(N5CCC5=O)c4)c4ccccc43)[C@H]2C)cc1`, the values for the composite z-score (in experiment [1]; in the experiment with XIP peptide (Xip251-270)) were 0.863 (inactive) and 0.46, respectively. In addition, the z-score in experiment [2] was -2.48; in experiment [3], -2.8 (inactive); in experiment [4] it was -0.529 (inactive); in experiment [5] it was -0.414 (inactive).
Consider `COc1ccccc1CN1C(=O)c2ccccc2[C@@]2(Cc3ccccc3N(CCCN(C)C)C2=O)[C@@H]1c1ccc(CO)cc1`, for which the results for the composite z-score (in experiment [1]; in the experiment on XIP peptide (Xip251-270)) were 0.0228 (inactive) and 0.216, respectively. In addition, the z-score was -1.3 in experiment [2], 1.78 (inactive) in experiment [3], -0.481 (inactive) in experiment [4] and -0.454 (inactive) in experiment [5].
As to `COC(=O)c1c(CC[C@@H](CO)NC(=O)N[C@@H](Cc2ccccc2)Cn2cc(-c3ccccn3)nn2)oc(C(=O)N2CCOCC2)c1C(=O)OC`, the composite z-score is 0.53 (inactive) in experiment [1] and 0.0134 with XIP peptide (Xip251-270). Further, the z-score in experiment [2] is -0.671; in experiment [3], -2.7 (inactive); in experiment [4], 0.101 (inactive); in experiment [5] it was 0.0064 (inactive).
Turning to `COc1ccc([Si](C)(C)[C@H]2[C@H](CCO)O[C@@]3(C(=O)N(Cc4ccccc4)c4ccc(N5CCCCC5=O)cc43)[C@@H]2C)cc1`, the composite z-score is 0.391 (inactive) in experiment [1] and 0.686 with XIP peptide (Xip251-270). Besides, the z-score is -1.67 in experiment [2], -5.2 (inactive) in experiment [3], -1.39 (inactive) in experiment [4] and -0.713 (inactive) in experiment [5].
As for `CCOC(=O)C[C@H]1[C@H](OC(=O)c2cc3ccccc3oc2=O)[C@@H](NC(=O)CC(C)C)c2cc(OCCCO)ccc2N1C(=O)c1ccccc1`, the composite z-score in experiment [1] was -0.131 (inactive); in the experiment with XIP peptide (Xip251-270), 0.495. Besides, the z-score was -1.89 in experiment [2], -1.53 (inactive) in experiment [3], -0.315 (inactive) in experiment [4] and 0.0139 (inactive) in experiment [5].
On to `COCCOC(=O)N1C(=O)[C@@]2(c3cc(C#Cc4ccc(OC)cc4)ccc31)[C@H](c1ccc(O)cc1)N1[C@H](c3ccccc3)[C@H](c3ccccc3)OC(=O)[C@H]1[C@@H]2C(=O)Nc1nc2ccccc2s1`, for which the composite z-score in experiment [1] is 0.691 (inactive); with XIP peptide (Xip251-270) it was 0.641. Moreover, the z-score is -0.0098 in experiment [2], -0.183 (inactive) in experiment [3], -0.233 (inactive) in experiment [4] and -0.215 (inactive) in experiment [5].
In the case of `COCC(=C=CC[C@@H](O)c1ccc(OCCO)cc1)C[C@@H](O)c1ccccn1`, the figures for the composite z-score (in experiment [1]; in the experiment on XIP peptide (Xip251-270)) were 1.51 (inactive) and -0.161, respectively. Further, the z-score was 0.797 in experiment [2], -5.97 (inactive) in experiment [3], 0.117 (inactive) in experiment [4] and 0.265 (inactive) in experiment [5].
Consider `O=C(NC1CC1)[C@@H]1c2ccccc2C(=O)N(Cc2cc(F)cc(C(F)(F)F)c2)[C@H]1c1ccc(CO)cc1`, for which the composite z-score in experiment [1] is -0.414 (inactive); in the experiment on XIP peptide (Xip251-270), 0.716. Also, the z-score in experiment [2] is -0.247; in experiment [3], -3.5 (inactive); in experiment [4], 0.135 (inactive); in experiment [5], -0.0928 (inactive).
As to `CC(=O)Nc1cc(Br)ccc1C(=O)NCc1ccccc1`, the composite z-score in experiment [1] was 0.137 (inactive); in the experiment with XIP peptide (Xip251-270), 0.201. For the same molecule, the z-score was 1.3 in experiment [2], -0.77 (inactive) in experiment [3], 0.0852 (inactive) in experiment [4] and 0.516 (inactive) in experiment [5].
Turning to `COC(=O)[C@]1(Cc2ccccc2)N=C(c2ccc(OCCCO)cc2)O[C@@H]1c1ccccc1N=[N+]=[N-]`, the composite z-score in experiment [1] is 0.062 (inactive); in the experiment with XIP peptide (Xip251-270) it was 0.685. The z-score in experiment [2] is -2.27; in experiment [3], -2.66 (inactive); in experiment [4], -0.566 (inactive); in experiment [5], -0.724 (inactive).
Take `CCOC(=O)C[C@H]1[C@H](OC(=O)c2ccc(-c3ccccc3)cc2)[C@@H](NC(=O)c2ccccc2)c2cc(OCCCO)ccc2N1C(=O)Cc1ccc(OC)cc1`: the composite z-score was -0.11 (inactive) in experiment [1] and -0.664 in the experiment on XIP peptide (Xip251-270). Further, the z-score in experiment [2] is -1.09; in experiment [3] it was -1.36 (inactive); in experiment [4] it was -0.0036 (inactive); in experiment [5], 0.16 (inactive).
In the case of `COC(=O)C(CC#Cc1ccc2c(c1)[C@]1(C(=O)N2)[C@H](c2ccccc2OCCO)N2[C@H](c3ccccc3)[C@H](c3ccccc3)OC(=O)[C@H]2[C@@H]1C(=O)O)C(=O)OC`, the values for the composite z-score (in experiment [1]; in the experiment on XIP peptide (Xip251-270)) were 0.117 (inactive) and 0.791, respectively. Also, the z-score in experiment [2] was 0.386; in experiment [3], -5.57 (inactive); in experiment [4], 0.0449 (inactive); in experiment [5], 0.426 (inactive).
Take `CC(C)Cc1ccc(CN2CC[C@@H](N)C2)cc1`: the composite z-score was 0.773 (inactive) in experiment [1] and -0.0255 in the experiment on XIP peptide (Xip251-270). The z-score in experiment [2] is -0.423; in experiment [3], -0.811 (inactive); in experiment [4], -0.939 (inactive); in experiment [5], -0.735 (inactive).
With `C=C(CCCC)/C(=C/C[C@H](OC(C)=O)c1ccc(OCCO)cc1)c1cnc2ccccc2c1`, the figures for the composite z-score (in experiment [1]; with XIP peptide (Xip251-270)) were 0.578 (inactive) and 0.741, respectively. Besides, the z-score is -2.93 in experiment [2], -4.14 (inactive) in experiment [3], 0.212 (inactive) in experiment [4] and -0.34 (inactive) in experiment [5].
Consider `O=C1OCC=C[C@H]2OC34C=CCN(CCN5CCOCC5)C(=O)[C@H]3N(CCO)C(=O)[C@@H]4[C@@H]12` (some centres undefined), for which the composite z-score in experiment [1] was 0.218 (inactive); in the experiment with XIP peptide (Xip251-270) it was 0.775. For the same molecule, the z-score is 0.703 in experiment [2], -5.02 (inactive) in experiment [3], -0.474 (inactive) in experiment [4] and -0.371 (inactive) in experiment [5].
With `C=C(CCCC)C(=O)CC[C@H](OC(=O)c1cccnc1)c1ccc(OCCO)cc1`, the results for the composite z-score (in experiment [1]; in the experiment on XIP peptide (Xip251-270)) were 0.0908 (inactive) and -0.543, respectively. The z-score in experiment [2] was -2.96; in experiment [3] it was -5.21 (inactive); in experiment [4], 0.457 (inactive); in experiment [5] it was 0.433 (inactive).
As for `C=C(/C(=C/C[C@H](OC(C)=O)c1ccc(OCCO)cc1)c1cc(C(=O)OC)ccc1OC)C(C)C`, the composite z-score is 0.537 (inactive) in experiment [1] and 0.808 with XIP peptide (Xip251-270). In addition, the z-score in experiment [2] is -2.9; in experiment [3] it was -3.69 (inactive); in experiment [4] it was 0.418 (inactive); in experiment [5], 1.29 (inactive).
As to `COc1ccc(C(=O)Nc2ccc(CN3C(=O)[C@]4(O[C@H](CC(=O)N5CCC[C@H]5CO)[C@@H]([Si](C)(C)c5ccc(OC)cc5)[C@@H]4C)c4ccccc43)cc2)cc1`, the composite z-score in experiment [1] was 0.731 (inactive); with XIP peptide (Xip251-270), 0.76. The z-score in experiment [2] was 0.0279; in experiment [3] it was -2.62 (inactive); in experiment [4], 0.303 (inactive); in experiment [5], 0.493 (inactive).
